# Source: PubChem (National Center for Advancing Translational Sciences (NCATS))
# Giardia kill: Giardia lamblia killing | activity change, % at 7.66 µM, hits read low | Giardia lamblia trophozoite viability | actives 0.15% (n = 340,000); in the data active means activity change below about -80%; inconclusive means between about -30% and that limit;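 further: parasites exposed to compound for two days anaerobically before the ATP read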
#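 Trophozoites 100 cells/well + cpd; 48 hrs, 37 deg C, anaerobic. ATPLite 1-Step added, 15-30 min RT, luminescence read (ATP-based viability).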
# TDP1 inh: blocks human tyrosyl-DNA phosphodiesterase 1 | Q9NUW8 | recombinant TDP1, AlphaScreen DNA substrate cleavage | Potency, µM (highest dose often 130 µM), for the others: at the top dose activity change, negative = inhibition, usual class: inhibitors | actives 0.28% (n = 350,000) | AID 485290; further: potency means the concentration at half of the fitted maximal effect; nearly all actives have a fitted effect of over 40% in size
# Target sequence (Q9NUW8 whole entry, looked up): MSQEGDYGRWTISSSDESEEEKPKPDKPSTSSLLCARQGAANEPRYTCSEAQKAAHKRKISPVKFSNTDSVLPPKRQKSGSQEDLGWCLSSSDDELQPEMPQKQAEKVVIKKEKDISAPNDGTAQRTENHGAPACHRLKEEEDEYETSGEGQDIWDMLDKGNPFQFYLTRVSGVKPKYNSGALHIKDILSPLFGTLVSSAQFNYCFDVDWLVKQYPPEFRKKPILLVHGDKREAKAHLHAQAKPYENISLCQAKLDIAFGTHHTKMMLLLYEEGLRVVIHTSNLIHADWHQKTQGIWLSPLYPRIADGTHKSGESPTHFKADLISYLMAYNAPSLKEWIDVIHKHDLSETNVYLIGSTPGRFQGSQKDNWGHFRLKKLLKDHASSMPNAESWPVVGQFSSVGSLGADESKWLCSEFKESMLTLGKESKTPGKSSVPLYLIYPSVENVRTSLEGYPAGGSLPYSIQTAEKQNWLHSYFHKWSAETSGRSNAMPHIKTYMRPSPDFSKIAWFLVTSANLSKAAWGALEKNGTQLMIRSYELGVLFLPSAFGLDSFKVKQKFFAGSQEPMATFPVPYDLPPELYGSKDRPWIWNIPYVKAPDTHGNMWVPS
#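 Recombinant human Tdp1 (E. coli-expressed, 1 nM final) preincubated with compounds 15 min at room temperature, then 5'-biotin/3'-phosphotyrosine-FITC DNA substrate (15 nM final) added for 5 min. AlphaScreen beads (10 ug/ml final) added 10 min; cleavage lowers signal.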
# ELG1 repair inh: blocks ELG1-dependent DNA repair in HEK293T cells; Potency, µM (doses to about 46.1 µM), for inactives: top-dose activity change, negative = inhibition, most hits filed as inhibitors; actives 2.3% (n = 330,000); HEK293T ELG1-luciferase reporter, luminescence, 16 h; DNA damage induced by 5-fluorouridine; AID 504467; further: potency means the concentration at half of the fitted maximal effect; nearly all actives have a fitted effect of over 55% in size
#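 Step one: seed 2,000 cells per well. Step two: pin-transfer compound or DMSO alongside 5-fluorouridine. Step three: incubate 16 hr, 37 °C, 5% CO2. Step four: add ONE-Glo, wait 30 min, read luminescence.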
# IL-1B inflam inh: blocks inflammasome-driven IL-1 beta release | THP-1 LPS/ATP IL-1B secretion, AlphaLISA, 16 h; hits give low values | activity change, % at 57.5 µM | actives 4.7% (n = 360,000) | AID 743279; in the data active means activity change below about -50%; inconclusive means mostly about -30% to -49%
#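 THP-1 cells pretreated 1 hr with compounds (up to 57.5 uM final), then stimulated with LPS (250 ng/mL final) plus ATP (1.25 mM final); secreted IL-1B measured by AlphaLISA after 16 hr, decreased signal indicating inhibition.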
# TDP1 cell noCPT: qHTS for Inhibitors of human tyrosyl-DNA phosphodiesterase 1 (TDP1): qHTS in cells in absence of CPT; AID 686978, 2013; DT40 Tdp1-/- hTDP1 cells, no CPT, ATP luminescence, 48 h; actives 15% (n = 420,000); Potency, µM (titrated, usually from 46.2 µM), for inactives: top-dose activity change, negative = growth inhibition, usual class: inhibitors; further: potency means the concentration at half of the fitted maximal effect; nearly all actives have a fitted effect of over 55% in size
#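 A cellular qHTS used chicken DT40 cells lacking endogenous Tdp1 but carrying stably transfected human TDP1. Compounds were applied without camptothecin, and cell growth kinetics were judged by ATP-dependent luminescence after ≥48 hr.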
# DT40 TDP1 CPT: DT40-hTDP1 cell growth loss with CPT; chicken DT40 Tdp1-/-;hTDP1 cells + 20 nM CPT, ATP luminescence, 48 h; Potency, µM (highest dose often 46.2 µM), for inactives: top-dose activity change, negative = growth inhibition, usual class: inhibitors; actives 12% (n = 420,000); further: potency means the concentration at half of the fitted maximal effect; nearly all actives have a fitted effect of over 55% in size
#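 Cell growth measured by CellTiter-Glo luminescence after a minimum 48 h, 37 C compound exposure with 20 nM CPT in Tdp1-knockout DT40 cells stably expressing hTDP1, seeded 400/well; qHTS titration format.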
# * hit, by the source's call; ? = inconclusive; · = no result given; [ ] = another dose, or the depositor's remark. Sampled rows, rich in hits. Any-hit rate of the full collection: about 19%. Unless noted, the call rests on the fitted dose curve; in most records, active means well fitted curve in the direction sought with a large enough effect; inconclusive means small, poorly fitted or top-dose-only effect, or another doubt; inactive means no such curve, though single readings can be large; an effect the other way counts as inactive or inconclusive. On the % scale 0 is the no-effect control and ±100 the full control effect.
SMILES,Giardia kill,TDP1 inh,ELG1 repair inh,IL-1B inflam inh,TDP1 cell noCPT,DT40 TDP1 CPT
Cc1ccc(-c2noc(CSc3nnc(Cc4cccs4)n3-c3ccccc3)n2)cc1,-8,3%,-18%,-3,21µM*,21µM*
OC1(c2cccc(C(F)(F)F)c2)CCN(Cc2nnnn2CCc2ccccc2)CC1,-3,0%,?,-7,21µM*,23µM*
O=C(Cn1c2ccccc2c(=O)c2ccccc21)Nc1ccccc1F,-9,?,17%,-7,?,13µM*
CC(C)CN(CC(C)C)S(=O)(=O)c1cc([N+](=O)[O-])ccc1N1CCCCCC1,-5,4%,6%,-20,16µM*,?
Cc1cc(NC(=O)c2ccc3c(c2)C(=O)N(C2CCCCC2)C3=O)no1,12,6%,3%,12,15µM*,?
CCOc1ccc(CCN2C(=S)N([C@@H](CC(C)C)CN3CCCC3CN3C(=S)NC[C@@H]3CC(C)C)C[C@@H]2Cc2ccccc2)cc1 (stereo partly specified),7,·,·,15,18µM*,16µM*
COc1ccc(-c2nc3cc(NC(=O)COc4ccc(F)cc4)ccc3o2)cc1,·,-1%,·,·,?,?
O=C(C=P(c1ccccc1)(c1ccccc1)c1ccccc1)c1ccccc1-c1ccccc1C(=O)C=P(c1ccccc1)(c1ccccc1)c1ccccc1,-11,·,·,?,0.58µM*,0.73µM*
O=C(COC(=O)c1cccc(Br)c1)Nc1ccc2[nH]c(=O)[nH]c2c1,9,·,0%,26,13%,8%
CCOC(=O)C1(Cc2ccc(Cl)cc2)CCN(C(C)Cc2ccc(O)c(OC)c2)CC1 (stereo unspecified),2,·,-1%,-51*,3.3µM*,9.2µM*
COC(=O)CNC(c1ccccc1)c1cc(Br)ccc1NS(=O)(=O)c1ccc(C)cc1 (stereo unspecified),3,4%,-10%,7,?,?
Cc1ccc(Nc2cc(C)nc3ccccc23)c(C)c1,-3,·,·,-95*,12µM*,12µM*
Cc1c(NC(=S)SCc2ccccc2)c(=O)n(-c2ccccc2)n1C,-5,-1%,29%,-23,23µM*,-14%
CCN(C(=O)COC(=O)c1ccc2c(c1)OCO2)c1ccc(F)cc1,7,0%,10%,-9,-1%,?
Cc1ccc(CSCC(=O)NCc2cccs2)cc1,19,8%,?,6,15%,10%
Cc1ccc(NC(=O)CSc2nc3ccccc3nc2N2CCOCC2)cc1,-7,3%,?,0,16µM*,?
O=C(O)CSc1cc(NS(=O)(=O)c2cccc([N+](=O)[O-])c2)c2ccccc2c1O,-81*,10%,23µM*,-86*,1.8µM*,2.3µM*
Cc1ccc(C2C(=O)c3ccccc3C2=O)cc1,3,·,24%,7,-12%,3%
C/C(N)=C(/C#N)C(=O)CSc1nc2ccccc2c(=O)n1CCCOC(C)C,11,0%,?,?,23µM*,?
COCCNC(=O)CN1C(=O)NC2(CCOc3ccccc32)C1=O (stereo unspecified),-8,5%,4%,-7,0%,-7%
O=C(Cn1sc2ccccc2c1=O)Nc1ccc(Cl)cc1,·,·,·,-105*,2.6µM*,5.2µM*
O=C(CN(C(=O)c1ccc(Cl)cc1)C1CCCCC1)Nc1ccc(Cl)c([N+](=O)[O-])c1,9,3%,?,?,15µM*,16µM*
OC(C[n+]1c(Cl)ccc2ccccc21)c1ccccc1 (stereo unspecified),·,·,·,·,?,8.9µM*
CCOCCn1c(SCc2ccc(F)cc2)nc2c1c(=O)[nH]c(=O)n2C,-6,4%,-3%,39,?,?
CC(NCc1cccs1)C(=O)NC1CCCCC1 (stereo unspecified),1,-6%,-5%,-62*,-1%,-30%
SMILES,Giardia kill,TDP1 inh,ELG1 repair inh,IL-1B inflam inh,TDP1 cell noCPT,DT40 TDP1 CPT
Cc1c(Cl)cccc1NC(=O)CSc1ncnc2c1sc1ccccc12,·,-5%,·,·,-2%,-20%
Cc1ccc(C)c(Cn2c(=O)n(CCCCC(=O)NCc3ccccc3Cl)c(=O)c3ccccc32)c1,·,-1%,·,·,7.3µM*,7.3µM*
O=C(Nc1ccc(F)cc1)c1cccc(N2C(=O)C3C4CCC(C4)C3C2=O)c1 (stereo unspecified),1,-1%,?,0,23µM*,?
CCn1c(=O)c(C(C)=O)nc2ccccc21,6,2%,10%,0,-10%,-9%
CCC(C(=O)Nc1ccc2[nH]ncc2c1)c1ccccc1 (stereo unspecified),3,·,-29%,7,-8%,-10%
COc1ccc(CNCCc2ccc([N+](=O)[O-])cc2)c(OC)c1OC,-11,·,-17%,-5,21µM*,6.5µM*
CCOC(=O)c1c(N)sn(-c2ccccc2C)c1=S,-7,-3%,-1%,-24,26µM*,23µM*
Cc1ccc(NC(=O)CSCn2nnc3c(=O)[nH]c(Cc4ccc(F)cc4)nc32)c(C)c1,·,?,·,·,-12%,-16%
CCCCCC(=O)NNC1CC(=O)N(c2ccccc2)C1=O (stereo unspecified),18,5%,16%,14,-6%,0%
CC(=O)Nc1ccc(NC(=O)c2ncoc2-c2ccco2)cc1,·,-1%,·,·,?,5%
CC(C)(C)c1ccc(C(=O)OCC(=O)N2CCC(c3ccccc3)=N2)cc1,-13,1%,13%,?,?,-28%
COc1ccc(NC(=O)CC2SC3=NCCN3C2=O)cc1 (stereo unspecified),-16,8%,-4%,10,3%,9%
O=[N+]([O-])c1cccc(-c2noc(-c3ccco3)n2)c1,-20,0%,?,-4,-20%,-2%
Cn1c(=O)n(C)c2cc(N3CCOCC3)c(NS(=O)(=O)c3ccc(C(C)(C)C)cc3)cc21,·,0%[12.3 µM],·,·,4.1µM*,7.3µM*
COc1cc(OC)c(NC(=O)c2c(N3CCCC3=O)c3cc(C)ccc3n2C)cc1Cl,·,-6%,·,·,-22%,-12%
O=C1CC2(CCN(S(=O)(=O)c3ccccc3F)CC2)Oc2ccccc21,-19,·,0%,-25,?,-10%
COc1ccc(/C=c2\s/c(=C\C(=O)C(C)(C)C)[nH]c2=O)cc1O,-13,-1%,?,?,?,15µM*
